Data on 40 compounds can be found in PubChem BioAssay (NCATS).

Several values for one entry are separate records, joined by “and”; a condition that tells them apart may be missing. Identical values can stand only once. Inconclusive results are not listed. Activity calls are given as the source filed them. The call rests on the fitted dose curve; in most records, active means well fitted cell-killing curve with a large enough effect; inconclusive means small, poorly fitted or top-dose-only effect; inactive means no such curve, though single readings can be large or run the other way.
Potency means the concentration at half of the fitted maximal effect.

A short description of the test: qHTS of pediatric cancer cell lines to identify multiple opportunities for drug repurposing: Primary screen for OHS-50 cells (AID 1347103). Further: nearly all actives have a fitted effect of over 40% in size. As to conditions: OHS-50 osteosarcoma viability, CellTiter-Glo luminescence, 48 h; series mostly up to 57.3 µM; activity change, negative = cytotoxic: at the top concentration. The source says:
Drug repurposing or repositioning has been offered as a strategy for drug development in oncology programs. This approach has special potential for childhood cancers and other rare or orphan diseases, where the expected return on new drug development has been a disincentive to pharmaceuticals.
In this project we exploit the poly-pharmacology of drugs to discover new indications via phenotypic screening of a panel of 19 well-characterized cell lines derived from solid tumors seen in children and adolescents. The goal is to identify approved drugs with previously unrecognized anticancer properties that has the potential to reveal new mechanisms and biological processes involved in carcinogenesis or drug resistance. We employed a titration-based paradigm (quantitative high-throughput screening or qHTS), where all compounds were tested at multiple concentrations for their effect on cell viability. Concentration-response curves (CRCs) were derived directly from the primary screen, and both potency and efficacy values were used to identify compounds with robust bioactivity profiles. We screened the NIH Chemical Genomics Center (NCGC) Pharmaceutical Collection (NPC) and Mechanism Interrogation Plate (MIPE) small molecule collections of approved and investigational compounds against these cell lines; and measured metabolically active cells after 48 hours of compound treatment as a proxy for cell viability.
Assay Submitter: Nathalia J. Martinez, National Center for Advancing Translational Sciences, National Institutes of Health, Rockville, MD, USA; email: natalia.martinez@nih.gov
[1] Shen, M et al. Quantitative high-throughput phenotypic screening of pediatric cancer cell lines identifies multiple opportunities for drug repurposing. Oncotarget 2017 Dec 19;9(4):4758-4772. PMID 29435139.
The cells were obtained from University of North Carolina (UNC), Pediatric Preclinical Testing Program (PPT), and Coriell Institute (CI).
qHTS cell viability assay:
Cells were assayed in growth media at a density of 500-1,000 cells/well. Five microliters of cells were dispensed into 1,536-well, white, solid-bottom, TC-treated plates (Greiner Bio One) using a multidrop dispenser and incubated at 37 degrees C, 5% CO2, under a humidified atmosphere for 5 hours. Twenty-three nanoliters of compounds and controls (neutral control DMSO or positive control bortezomib at final concentration of 2.3 µM) were subsequently transferred by Kalypsys pintool. For primary screens, the MIPE collection was tested at 11-point dilutions (final concentrations range from 0.78 nM to 46 µM) and the NPC collection at 8-point dilutions (final concentrations range from 0.59 nM to 46 µM). Compounds tested in follow-up screens were assayed at 11-point dilutions. Cells were incubated for 48 hours, followed by addition of 3 µL of CellTiter-Glo (Promega). After a 15 min incubation at room temperature, samples were analyzed for luminescence intensity using a ViewLux High-throughput CCD imager equipped with clear filters.
On the technique in general: Quantitative high-throughput screening tests each substance at several concentrations.
Turning to `OC(CCN1CCCCC1)(c1ccccc1)C1CC2C=CC1C2` (stereo not given), the “activity change, negative = cytotoxic” value is 8.29% (inactive).
Turning to `Cn1c(=O)c(F)c(Nc2ccc(I)cc2F)c2c(=O)n(C[C@@H](O)CO)cnc21`, the “activity change, negative = cytotoxic” value is -25.4% (inactive).
For the compound `CN1CCN(CCCN2c3ccccc3Sc3ccc(C(F)(F)F)cc32)CC1`, the Potency is 27.6 µM (active) and 19.3 µM (active).
Still for that read-out and setting: then `CC(=O)NC(C)c1ccc(Oc2ccc(OC(C)C)cc2)cc1` (stereo not given), with 21.7 µM (active).
On the same count and under the same terms, then `Oc1ccc(C2CNCCc3c2cc(O)c(O)c3Cl)cc1` (stereo not given), with “inactive”.
Take `O=C1[C@H](Cc2ccc(O)cc2)N2C(=O)CCN(C(=O)NCc3ccccc3)[C@H]2CN1Cc1cccc2ccccc12`: the Potency is 4.85 µM (active).
Still for that read-out and setting: then `CN(C(=O)c1ccc(F)cc1C(F)(F)F)C1CCN(c2nnc(-c3ccnn3C)c3ccccc23)CC1`, with 24.3 µM (active).
In the case of `COc1ccccc1-c1cccc(-c2c(O)c3cc(C#N)c(Cl)cc3[nH]c2=O)c1`, the “activity change, negative = cytotoxic” value is 89.4% [at 116 µM] (inactive).
For the compound `COc1ccccc1[C@H](c1cccc2ccccc12)[C@@](C)(C#N)C(=O)N1CCC(c2cccc(C(F)(F)F)c2)CC1`, the Potency is 1.09 µM (active).
Same read-out and setting: then `CC(C)(N)C(=O)N[C@H](COCc1ccccc1)C(=O)N1CCC2(CC1)CN(S(C)(=O)=O)c1ccccc12`, with 27.3 µM (active).
`NCCCC(N)(C(=O)O)C(F)F` (stereo not given): the “activity change, negative = cytotoxic” value is -3.19% (inactive).
Regarding `CCOc1cc(N2CCC(O)CC2)ccc1Nc1ncc2c(n1)N(C)c1ccccc1C(=O)N2C`, the Potency is 0.0432 µM (active).
On to `O=C(Nc1ccc(F)c(C(F)(F)F)c1)Nc1nnc(-c2ccncc2)s1`, for which the “activity change, negative = cytotoxic” value is -6.97% (inactive).
Same read-out and setting: then `CCN(c1ccccc1)c1cc(NC)[n+](C)c(C)n1`, with 13.9% (inactive).
For `Cn1cnc([N+](=O)[O-])c1Sc1ncnc2nc[nH]c12`, the Potency is 1.4 µM (active) and 3.47 µM (active) and 3.06 µM (active).
The same measure, in the same setting: then `COc1ccc2c3n(c(=NC(=O)c4cccnc4)nc2c1OC)CCN3`, with 0.968 µM (active).
Consider `COc1ccc(CC2=NN3C([C@@H](CCc4ccccc4)[C@@H](C)O)=NC(C)C3C(=O)N2)cc1OC` (stereo not given in full), for which the “activity change, negative = cytotoxic” value is 8.31% (inactive).
Consider `CCC(=O)N[C@H]1CC[C@H](C(=O)N(C)c2ccc(-c3nc4ccccc4o3)cc2)C1`, for which the Potency was 19.3 µM (active).
The same measure, in the same setting: then `CCc1cncnc1N1CCN(Cc2nc3ccc(C(F)(F)F)cc3[nH]2)CC1`, with 15.3 µM (active).
On the same count and under the same terms, then `O=C(Nc1nc2ccccc2n1CCN1CCOCC1)c1cccc([N+](=O)[O-])c1`, with 9.68 µM (active).
Consider `NC(N)=NC(=O)c1nc(Cl)c(N)nc1N`, for which the “activity change, negative = cytotoxic” value was 13.6% (inactive).
The same measure, in the same setting: then `Nc1nc2[nH]cc(CCc3ccc(C(=O)N[C@@H](CCC(=O)O)C(=O)O)cc3)c2c(=O)[nH]1`, with -15.1% (inactive).
In the case of `Cc1cnc(NC(=O)C2=C(O)c3ccccc3S(=O)(=O)N2C)s1`, the Potency entry was “inactive”.
Regarding `Cc1c(C)c2c(c(C)c1O)CCC(C)(COc1ccc(CC3SC(=O)NC3=O)cc1)O2` (stereo not given), the “activity change, negative = cytotoxic” value was 11.1% (inactive).
Same read-out and setting: then `Cc1[nH]c(=O)c(C#N)cc1-c1ccc2nccn2c1`, with 18% (inactive); and `Nc1nc2c(ncn2COCCO)c(=O)[nH]1`, with 5.29% (inactive).
Regarding `CCOc1ccn(-c2ccc(F)cc2)c(=O)c1C(=O)Nc1ccc(Oc2ccnc(N)c2Cl)c(F)c1`, the Potency is 19.3 µM (active).
On the same count and under the same terms, then `N=c1nc(N2CCCCC2)cc(N)n1O`, with “inactive”.
With `CC[C@@H](C)[C@H](NC(=O)[C@H](CC1CCCCC1)NC(=O)c1ccno1)C(=O)N1CCC2(CCc3ccccc32)CC1`, the Potency is 17.2 µM (active).
The same measure, in the same setting: then `Oc1cccc(-c2nc(N3CCOCC3)c3oc4ncccc4c3n2)c1`, with 0.444 µM (active).
For the compound `CS(=O)(=O)c1ccc(C(=O)Nc2ccc(Cl)c(-c3ccccn3)c2)c(Cl)c1`, the “activity change, negative = cytotoxic” value is 19.2% (inactive).
Consider `CNC(=O)c1ccccc1Sc1ccc2c(/C=C/c3ccccn3)n[nH]c2c1`, for which the Potency was 17.4 µM (active).
Turning to `Fc1ccc(Cl)cc1-c1nc(Nc2ccncc2)c2nccnc2n1`, the “activity change, negative = cytotoxic” value is -19.2% (inactive).
The same measure, in the same setting: then `OCCn1cc(-c2cnc3nnn(Cc4ccc5ncccc5c4)c3n2)cn1`, with -27.3% (inactive); and `Cc1ccnc(NS(=O)(=O)c2ccc(NC(=O)Nc3ccc(S(=O)(=O)Nc4nccc(C)n4)cc3)cc2)n1`, with -1.14% (inactive).
In the case of `COCC(=O)NCC=Cc1ccc2ncnc(Nc3ccc(Oc4ccc(C)nc4)c(C)c3)c2c1`, the Potency is 19.3 µM (active).
Same read-out and setting: then `CC(C)(C)NCC(O)c1ccc(O)c(CO)c1` (stereo not given), with “inactive”.
The same measure, in the same setting: then `CS(=O)(=O)Oc1ccc2c(NC(N)=O)c(C(=O)c3ccc(Cl)cc3Cl)oc2c1`, with 1.53 µM (active); and `CCn1c(-c2nonc2N)nc2cnc(Oc3cccc(NC(=O)c4ccc(OCCN5CCOCC5)cc4)c3)cc21`, with 15.3 µM (active).
On the same count and under the same terms, then `Cc1cccc(-c2[nH]c(C(C)(C)C)nc2-c2ccc3nccnc3c2)n1`, with 6.11 µM (active).
